Values joined by “and” are separate entries in the source; they are usually repeats but may differ in a detail not shown here. Equal values may be shown once. Among all 5,500 compounds or so, about 2,000 (36%) were called active. Inconclusive results (about 18%) are left out. Cut-off read from the data, not from the text of the source: active = normalized growth mostly below about 0.91 (no sharp cut-off); inconclusive = no clear call, values can overlap the other calls; inactive = mostly above about 0.92. The list shows a part of the results.
Assay: chemical genetic growth profiling, strain panel (AID 1159580);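 note: tested at 20 µM; growth read once vehicle control cultures reached saturation at 30 °C; 1 = growth at the plate median or of vehicle wells; lower values mean less growth of the strain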
Conditions: S. cerevisiae deletion strains, growth OD
[1] = locus YMR307W, strain GAS1, stronger effect = lower value
[2] = locus YPL055C, strain LGE1, stronger effect = lower value

Measured: normalized growth

N=c1c[n+](N2CCOCC2)[n-]o1
inactive: locus YAL040C, strain CLN3, stronger effect = lower value 1 | locus YCL061C, strain MRC1 (second series), stronger effect = lower value 1.02 | locus YDR363W, strain ESC2, stronger effect = lower value 1.01 | locus YER002W, strain NOP16, stronger effect = lower value 1 | locus YJR075W, strain HOC1, stronger effect = lower value 1.01 | [1] 1.01 | locus YNL175C, strain NOP13, stronger effect = lower value 1.01 | locus YNL197C, strain WHI3, stronger effect = lower value 0.999 | locus YNL224C, strain SQS1, stronger effect = lower value 1.02 | locus YOR083W, strain WHI5 (second series), stronger effect = lower value 1.01 | [2] 1.02

Oc1ccc(Cl)c2cccnc12
active: locus YAL021C, strain ccr4, stronger effect = lower value 0.0729 | locus YAL026C, strain drs2, stronger effect = lower value 0.0768 | locus YAL030W, strain snc1, stronger effect = lower value 0.0588 | locus YBL061C, strain skt5, stronger effect = lower value 0.0618 | locus YBR009C, strain hhf1, stronger effect = lower value 0.0586 | locus YBR021W, strain FUR4, stronger effect = lower value 0.11 | locus YBR023C, strain chs3, stronger effect = lower value 0.0665 | locus YBR171W, strain sec66, stronger effect = lower value 0.0765 | locus YBR229C, strain ROT2, stronger effect = lower value 0.0466 | locus YBR231C, strain swc5, stronger effect = lower value 0.0699 | locus YBR279W, strain paf1, stronger effect = lower value 0.0591 | locus YCL011C, strain gbp2, stronger effect = lower value 0.0563 | locus YCL016C, strain dcc1, stronger effect = lower value 0.119 | locus YCL029C, strain bik1, stronger effect = lower value 0.0654 | locus YCL069W, strain vba3, stronger effect = lower value 0.0931 | locus YCR088W, strain abp1, stronger effect = lower value 0.0863 | locus YDL005C, strain med2, stronger effect = lower value 0.14 | locus YDL035C, strain GPR1, stronger effect = lower value 0.0492 | locus YDL040C, strain nat1, stronger effect = lower value 0.169 | locus YDL074C, strain BRE1, stronger effect = lower value 0.0799 | locus YDL101C, strain DUN1, stronger effect = lower value 0.0585 | locus YDL185W, strain tfp1, stronger effect = lower value 0.0618 | locus YDL192W, strain arf1, stronger effect = lower value 0.0648 | locus YDR001C, strain nth1, stronger effect = lower value 0.113 | locus YDR069C, strain doa4, stronger effect = lower value 0.0629 | locus YDR101C, strain arx1, stronger effect = lower value 0.0618 | locus YDR137W, strain rgp1, stronger effect = lower value 0.102 | locus YDR159W, strain sac3, stronger effect = lower value 0.284 | locus YDR162C, strain NBP2, stronger effect = lower value 0.0481 | locus YDR195W, strain ref2 0.112 | locus YDR297W, strain sur2, stronger effect = lower value 0.0577 | locus YDR318W, strain mcm21, stronger effect = lower value 0.0654 | locus YDR334W, strain swr1, stronger effect = lower value 0.0718 | locus YDR335W, strain msn5, stronger effect = lower value 0.0632 | locus YDR388W, stronger effect = lower value 0.0579 | locus YDR392W, strain spt3, stronger effect = lower value 0.12 | locus YDR502C, strain sam2, stronger effect = lower value 0.0635 | locus YEL003W, strain gim4, stronger effect = lower value 0.0561 | locus YEL037C, strain rad23, stronger effect = lower value 0.0834 | locus YEL061C, strain CIN8 (second series), stronger effect = lower value 0.113 | locus YEL061C, strain CIN8, stronger effect = lower value 0.0497 | locus YER015W, strain faa2, stronger effect = lower value 0.0605 | locus YER016W, strain bim1, stronger effect = lower value 0.0613 | locus YER110C, stronger effect = lower value 0.0829 | locus YER111C, strain swi4, stronger effect = lower value 0.0714 | locus YER155C, strain BEM2 (second series), stronger effect = lower value 0.0997 | locus YER155C, strain BEM2, stronger effect = lower value 0.0681 | locus YER167W, strain BCK2, stronger effect = lower value 0.0524 | locus YFR010W, strain ubp6, stronger effect = lower value 0.0733 | locus YGL078C, strain dbp3, stronger effect = lower value 0.0711 | locus YGL086W, strain mad1, stronger effect = lower value 0.0668 | locus YGL167C, strain pmr1, stronger effect = lower value 0.0738 | locus YGL173C, strain kem1, stronger effect = lower value 0.0702 | locus YGL227W, strain vid30, stronger effect = lower value 0.128 | locus YGL240W, strain doc1, stronger effect = lower value 0.0706 | locus YGL248W, strain PDE1, stronger effect = lower value 0.0483 | locus YGL253W, strain hxk2, stronger effect = lower value 0.0835 | locus YGR078C, strain PAC10, stronger effect = lower value 0.0502 | locus YGR135W, strain pre9, stronger effect = lower value 0.066 | locus YGR252W, strain gcn5, stronger effect = lower value 0.174 | locus YHR013C, strain ard1, stronger effect = lower value 0.101 | locus YHR027C, strain rpn1, stronger effect = lower value 0.0624 | locus YHR030C, strain SLT2, stronger effect = lower value 0.0509 and 0.106 | locus YHR079C, strain IRE1 (second series), stronger effect = lower value 0.0587 | locus YHR079C, strain IRE1, stronger effect = lower value 0.127 | locus YHR094C, strain hxt1, stronger effect = lower value 0.0631 | locus YHR129C, strain ARP1, stronger effect = lower value 0.0599 | locus YHR142W, strain chs7, stronger effect = lower value 0.0877 | locus YHR200W, strain rpn10, stronger effect = lower value 0.0662 | locus YIL066C, strain RNR3, stronger effect = lower value 0.0495 | locus YIL073C, strain SPO22, stronger effect = lower value 0.111 | locus YIL125W, strain kgd1, stronger effect = lower value 0.0705 | locus YIR030C, strain dcg1, stronger effect = lower value 0.0597 | locus YJL092W, strain hpr5, stronger effect = lower value 0.0945 | locus YJL095W, strain BCK1 (second series), stronger effect = lower value 0.0605 | locus YJL095W, strain BCK1, stronger effect = lower value 0.0616 and 0.0998 | locus YJL115W, strain asf1, stronger effect = lower value 0.146 | locus YJL129C, strain trk1, stronger effect = lower value 0.0826 | locus YJL134W, strain LCB3, stronger effect = lower value 0.0525 | locus YJL154C, strain vps35, stronger effect = lower value 0.102 | locus YJL164C, strain tpk1, stronger effect = lower value 0.0587 | locus YJL166W, strain qcr8, stronger effect = lower value 0.059 | locus YJL168C, strain set2, stronger effect = lower value 0.0636 | locus YJL187C, strain SWE1 (second series), stronger effect = lower value 0.0476 | locus YJR043C, strain POL32, stronger effect = lower value 0.0636 | locus YJR066W, strain TOR1, stronger effect = lower value 0.0218 | locus YKL009W, strain mrt4, stronger effect = lower value 0.0954 | locus YKL068W, stronger effect = lower value 0.0759 | locus YKL085W, strain MDH1 (second series), stronger effect = lower value 0.0618 | locus YKL085W, strain MDH1, stronger effect = lower value 0.0618 | locus YKL160W, strain elf1, stronger effect = lower value 0.082 | locus YKR001C, strain vps1, stronger effect = lower value 0.0627 | locus YKR026C, strain gcn3, stronger effect = lower value 0.122 | locus YKR091W, strain srl3, stronger effect = lower value 0.135 | locus YLL001W, strain dnm1, stronger effect = lower value 0.0833 | locus YLL026W, stronger effect = lower value 0.0593 | locus YLL041C, strain sdh2, stronger effect = lower value 0.065 | locus YLR027C, strain aat2, stronger effect = lower value 0.0538 | locus YLR039C, strain RIC1, stronger effect = lower value 0.0942 | locus YLR058C, strain SHM2, stronger effect = lower value 0.0495 | locus YLR102C, strain apc9, stronger effect = lower value 0.0664 | locus YLR113W, strain HOG1, stronger effect = lower value 0.168 | locus YLR221C, strain rsa3, stronger effect = lower value 0.0599 | locus YLR258W, strain gsy2, stronger effect = lower value 0.0596 | locus YLR262C, strain YPT6 (second series), stronger effect = lower value 0.108 | locus YLR262C, strain YPT6, stronger effect = lower value 0.103 | locus YLR268W, strain sec22, stronger effect = lower value 0.0689 | locus YLR320W, strain mms22, stronger effect = lower value 0.0776 | locus YLR330W, strain CHS5, stronger effect = lower value 0.0512 | locus YLR342W, strain FKS1 (second series), stronger effect = lower value 0.0673 | locus YLR342W, strain FKS1, stronger effect = lower value 0.0668 | locus YLR357W, strain rsc2, stronger effect = lower value 0.203 | locus YLR370C, strain arc18, stronger effect = lower value 0.0765 | locus YLR371W, strain rom2, stronger effect = lower value 0.066 | locus YLR384C, strain iki3, stronger effect = lower value 0.0582 | locus YLR418C, strain cdc73, stronger effect = lower value 0.0923 | locus YML016C, strain PPZ1, stronger effect = lower value 0.0462 | locus YML032C, strain rad52, stronger effect = lower value 0.0754 | locus YML120C, strain ndi1, stronger effect = lower value 0.0565 | locus YML124C, strain tub3, stronger effect = lower value 0.0612 | locus YMR058W, strain fet3, stronger effect = lower value 0.0641 | locus YMR078C, strain ctf18, stronger effect = lower value 0.0785 | locus YMR125W, strain sto1, stronger effect = lower value 0.244 | locus YMR129W, stronger effect = lower value 0.0599 | locus YMR205C, strain PFK2, stronger effect = lower value 0.12 | locus YMR223W, strain ubp8, stronger effect = lower value 0.0681 | locus YMR231W, strain pep5, stronger effect = lower value 0.0661 | locus YMR263W, strain SAP30, stronger effect = lower value 0.0554 | [1] 0.132 | locus YNL067W, strain RPL9B, stronger effect = lower value 0.049 | locus YNL071W, strain lat1, stronger effect = lower value 0.0622 | locus YNL183C, strain NPR1, stronger effect = lower value 0.0694 | locus YNL209W, strain ssb2, stronger effect = lower value 0.0567 | locus YNL233W, strain BNI4, stronger effect = lower value 0.0547 | locus YNL248C, strain rpa49, stronger effect = lower value 0.194 | locus YNL250W, strain rad50, stronger effect = lower value 0.0731 | locus YNL271C, strain bni1, stronger effect = lower value 0.0769 | locus YNL298W, strain CLA4, stronger effect = lower value 0.076 | locus YNL307C, strain MCK1, stronger effect = lower value 0.0703 | locus YNL322C, strain KRE1 (second series), stronger effect = lower value 0.0667 | locus YNL322C, strain KRE1, stronger effect = lower value 0.0462 | locus YNR049C, strain mso1, stronger effect = lower value 0.0954 | locus YNR052C, strain pop2, stronger effect = lower value 0.065 | locus YOL006C, strain TOP1, stronger effect = lower value 0.117 | locus YOL147C, strain pex11, stronger effect = lower value 0.0602 | locus YOR001W, strain rrp6, stronger effect = lower value 0.0711 | locus YOR061W, strain CKA2, stronger effect = lower value 0.0478 | locus YOR069W, strain VPS5, stronger effect = lower value 0.0472 | locus YOR070C, strain gyp1, stronger effect = lower value 0.0596 | locus YOR080W, strain dia2, stronger effect = lower value 0.0638 | locus YOR083W, strain WHI5, stronger effect = lower value 0.0897 | locus YOR106W, strain vam3, stronger effect = lower value 0.0664 | locus YOR136W, strain idh2, stronger effect = lower value 0.0784 | locus YOR144C, strain elg1, stronger effect = lower value 0.0595 | locus YOR184W, strain ser1, stronger effect = lower value 0.0724 | locus YOR231W, strain MKK1, stronger effect = lower value 0.115 | locus YOR265W, strain rbl2, stronger effect = lower value 0.0564 | locus YOR270C, strain vph1, stronger effect = lower value 0.131 | locus YOR290C, strain snf2, stronger effect = lower value 0.0717 | locus YOR316C, strain cot1, stronger effect = lower value 0.0637 | locus YPL051W, strain arl3, stronger effect = lower value 0.062 | [2] 0.0714 | locus YPL078C, strain atp4, stronger effect = lower value 0.0623 | locus YPL106C, strain sse1, stronger effect = lower value 0.096 | locus YPL240C, strain hsp82, stronger effect = lower value 0.083 | locus YPL256C, strain CLN2, stronger effect = lower value 0.129 | locus YPR119W, strain clb2, stronger effect = lower value 0.0694 | locus YPR141C, strain kar3, stronger effect = lower value 0.0792 | locus YPR163C, strain tif3, stronger effect = lower value 0.0744 | locus YPR167C, strain met16, stronger effect = lower value 0.0645 | strain wtn01, stronger effect = lower value 0.0639

Source: PubChem BioAssay AID1159580 (chemical genetic matrix, 2015)
